# Measurements published in PMC7862700, “An all-to-all approach to the identification of sequence-specific readers for epigenetic DNA modifications on cytosine”.
# Key:
# Experiment in all cases: DAPPL (digital affinity profiling via proximity ligation, sequencing); 10 mM Tris-HCl pH 7.5, 50 mM NaCl, 1 mM DTT, 4% glycerol, room temperature, 30 min; GST-TFs on glutathione beads, 16-mer random dsDNA library, 0.1% formaldehyde crosslink after washing; high values mean tight binding
# FLI1 = biological target: T1, FLI1 (Homo sapiens, UniProt Q01543 1-452); conditions: protein: recombinant; tags: N-terminal GST; dsDNA, one strand shown
# T1 sequence: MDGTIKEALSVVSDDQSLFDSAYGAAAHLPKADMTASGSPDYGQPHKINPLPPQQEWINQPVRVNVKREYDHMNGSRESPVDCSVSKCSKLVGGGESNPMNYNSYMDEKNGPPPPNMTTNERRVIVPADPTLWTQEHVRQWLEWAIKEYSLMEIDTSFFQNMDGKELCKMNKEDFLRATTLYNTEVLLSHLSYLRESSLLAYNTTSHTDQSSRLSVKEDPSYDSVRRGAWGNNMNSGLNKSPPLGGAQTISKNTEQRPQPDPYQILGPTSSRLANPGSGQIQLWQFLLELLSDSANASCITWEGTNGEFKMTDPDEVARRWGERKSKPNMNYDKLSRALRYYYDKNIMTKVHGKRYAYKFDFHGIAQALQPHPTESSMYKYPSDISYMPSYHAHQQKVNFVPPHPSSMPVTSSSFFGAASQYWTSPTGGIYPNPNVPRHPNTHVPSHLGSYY
# Outline: (§1)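 A tag-only sample was pooled with DNA-barcoded human transcription factors that had been expressed in yeast as GST fusions and captured on glutathione beads. The pools were incubated for 30 min at room temperature with 200 nmole of a random double-stranded 16-mer DNA library in Tris/NaCl/DTT/glycerol buffer, then washed, crosslinked with 0.1% formaldehyde, proximity-ligated (BsaI/T4 ligase, 1 h, 37 °C), PCR-amplified and sequenced on an Illumina NextSeq500. Binding signal is each hexamer's read frequency for a factor divided by its frequency for the tag-only sample.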
# ELK1 = biological target: T2, ELK1 (Homo sapiens, UniProt P19419 1-428); conditions: protein: recombinant; tags: N-terminal GST; dsDNA, one strand shown
# T2 sequence: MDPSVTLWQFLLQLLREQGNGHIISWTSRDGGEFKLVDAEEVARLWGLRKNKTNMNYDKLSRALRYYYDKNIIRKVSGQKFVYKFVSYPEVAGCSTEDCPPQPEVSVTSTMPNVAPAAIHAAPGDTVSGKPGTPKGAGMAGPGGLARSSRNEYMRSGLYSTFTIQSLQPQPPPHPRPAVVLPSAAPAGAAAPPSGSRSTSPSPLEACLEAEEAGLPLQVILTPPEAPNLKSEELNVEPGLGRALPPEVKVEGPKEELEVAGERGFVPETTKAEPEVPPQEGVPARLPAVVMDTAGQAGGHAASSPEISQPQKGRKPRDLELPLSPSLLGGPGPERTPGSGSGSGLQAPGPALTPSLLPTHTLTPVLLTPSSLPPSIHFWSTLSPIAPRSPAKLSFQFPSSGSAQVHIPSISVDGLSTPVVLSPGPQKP
# Outline: as §1
# GABPA = biological target: T3, GABPA (Homo sapiens, UniProt Q06546 1-454); conditions: protein: recombinant; tags: N-terminal GST; dsDNA, one strand shown
# T3 sequence: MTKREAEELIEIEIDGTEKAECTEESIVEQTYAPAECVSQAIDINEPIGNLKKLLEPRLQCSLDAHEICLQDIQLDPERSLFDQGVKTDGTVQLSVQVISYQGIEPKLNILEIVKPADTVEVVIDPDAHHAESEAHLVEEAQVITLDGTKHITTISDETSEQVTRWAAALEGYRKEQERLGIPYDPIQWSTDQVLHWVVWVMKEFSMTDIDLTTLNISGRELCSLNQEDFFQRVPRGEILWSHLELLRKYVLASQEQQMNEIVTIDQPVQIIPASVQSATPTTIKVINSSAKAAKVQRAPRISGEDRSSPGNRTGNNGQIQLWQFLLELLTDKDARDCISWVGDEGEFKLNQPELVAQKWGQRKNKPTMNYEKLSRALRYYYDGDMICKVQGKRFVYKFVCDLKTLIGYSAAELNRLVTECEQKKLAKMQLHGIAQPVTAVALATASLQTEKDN
# Outline: as §1
# ERG = biological target: T4, ERG (Homo sapiens, UniProt P11308 1-479); conditions: protein: recombinant; tags: N-terminal GST; dsDNA, one strand shown
# T4 sequence: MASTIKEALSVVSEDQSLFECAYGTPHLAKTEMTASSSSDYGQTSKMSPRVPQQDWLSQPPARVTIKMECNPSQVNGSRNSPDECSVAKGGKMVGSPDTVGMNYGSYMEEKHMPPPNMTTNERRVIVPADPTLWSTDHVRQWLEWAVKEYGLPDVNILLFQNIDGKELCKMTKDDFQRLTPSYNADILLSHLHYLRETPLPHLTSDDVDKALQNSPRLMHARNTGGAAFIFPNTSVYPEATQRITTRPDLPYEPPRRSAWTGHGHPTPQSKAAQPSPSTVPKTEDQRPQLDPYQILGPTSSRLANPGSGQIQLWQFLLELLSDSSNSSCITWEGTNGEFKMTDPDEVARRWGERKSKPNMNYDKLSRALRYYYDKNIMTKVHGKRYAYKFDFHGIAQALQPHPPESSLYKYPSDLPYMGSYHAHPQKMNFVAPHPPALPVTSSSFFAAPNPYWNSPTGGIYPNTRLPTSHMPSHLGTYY
# Outline: as §1
# ELF1 = ELF1 (Homo sapiens, UniProt P32519 1-619); conditions: protein: recombinant; tags: N-terminal GST; dsDNA, one strand shown
# Outline: as §1
# EHF = biological target: T5, EHF (Homo sapiens, UniProt Q9NZC4 1-300); conditions: protein: recombinant; tags: N-terminal GST; dsDNA, one strand shown
# T5 sequence: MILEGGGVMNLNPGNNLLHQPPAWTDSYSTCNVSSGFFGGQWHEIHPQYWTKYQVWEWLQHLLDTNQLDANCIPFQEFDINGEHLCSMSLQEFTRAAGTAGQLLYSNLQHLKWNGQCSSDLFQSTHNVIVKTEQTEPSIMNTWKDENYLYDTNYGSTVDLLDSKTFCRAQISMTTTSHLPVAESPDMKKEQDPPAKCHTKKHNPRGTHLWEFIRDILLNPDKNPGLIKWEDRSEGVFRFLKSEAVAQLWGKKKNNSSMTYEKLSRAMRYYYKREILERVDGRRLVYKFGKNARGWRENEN
# Outline: as §1
# SPI1 = SPI1 (Homo sapiens, UniProt P17947 1-270); conditions: protein: recombinant; tags: N-terminal GST; dsDNA, one strand shown
# Outline: as §1
# ETV5 = ETV5 (Homo sapiens, UniProt P41161 1-510); conditions: protein: recombinant; tags: N-terminal GST; dsDNA, one strand shown
# Outline: as §1
# HSF1 = HSF1 (Homo sapiens, UniProt Q00613 1-529); conditions: protein: recombinant; tags: N-terminal GST; chain copies: 3; dsDNA, one strand shown
# Outline: as §1
# SPIC = biological target: T6, SPIC (Homo sapiens, UniProt Q8N5J4 1-248); conditions: protein: recombinant; tags: N-terminal GST; dsDNA, one strand shown
# T6 sequence: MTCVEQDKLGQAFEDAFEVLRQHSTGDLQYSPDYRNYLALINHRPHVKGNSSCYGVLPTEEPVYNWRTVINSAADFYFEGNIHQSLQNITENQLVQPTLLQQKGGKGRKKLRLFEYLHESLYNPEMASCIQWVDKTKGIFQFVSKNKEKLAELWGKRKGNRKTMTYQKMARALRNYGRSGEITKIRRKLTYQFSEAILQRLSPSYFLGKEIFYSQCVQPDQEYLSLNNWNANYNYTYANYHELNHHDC
# Outline: as §1
# ELF4 = ELF4 (Homo sapiens, UniProt Q99607 1-663); conditions: protein: recombinant; tags: N-terminal GST; dsDNA, one strand shown
# Outline: as §1
# ELF3 = biological target: T7, ELF3 (Homo sapiens, UniProt P78545 1-371); conditions: protein: recombinant; tags: N-terminal GST; dsDNA, one strand shown
# T7 sequence: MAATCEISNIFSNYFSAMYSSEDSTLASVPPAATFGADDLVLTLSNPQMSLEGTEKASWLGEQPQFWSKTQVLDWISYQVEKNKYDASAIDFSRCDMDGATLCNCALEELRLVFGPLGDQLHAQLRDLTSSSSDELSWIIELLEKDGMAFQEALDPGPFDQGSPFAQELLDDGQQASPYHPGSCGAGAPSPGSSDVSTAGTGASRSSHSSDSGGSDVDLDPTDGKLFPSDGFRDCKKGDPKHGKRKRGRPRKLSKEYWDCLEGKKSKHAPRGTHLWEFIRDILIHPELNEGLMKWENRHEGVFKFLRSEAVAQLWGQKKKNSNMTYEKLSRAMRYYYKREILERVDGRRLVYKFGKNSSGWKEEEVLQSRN
# Outline: as §1
# CRX = CRX (Homo sapiens, UniProt O43186 1-299); conditions: protein: recombinant; tags: N-terminal GST; dsDNA, one strand shown
# Outline: as §1
# ETV1 = ETV1 (Homo sapiens, UniProt P50549 1-477); conditions: protein: recombinant; tags: N-terminal GST; dsDNA, one strand shown
# Outline: as §1
# CRX, sequence (O43186 whole entry): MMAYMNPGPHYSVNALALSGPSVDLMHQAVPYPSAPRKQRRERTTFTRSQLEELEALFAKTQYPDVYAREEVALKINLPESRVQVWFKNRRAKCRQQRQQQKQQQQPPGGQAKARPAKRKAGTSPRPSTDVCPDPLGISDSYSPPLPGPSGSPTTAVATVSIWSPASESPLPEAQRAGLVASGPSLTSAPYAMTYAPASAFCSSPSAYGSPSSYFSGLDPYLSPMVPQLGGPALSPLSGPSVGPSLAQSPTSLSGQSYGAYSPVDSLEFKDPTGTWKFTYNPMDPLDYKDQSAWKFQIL
# ELF1, sequence (P32519 whole entry): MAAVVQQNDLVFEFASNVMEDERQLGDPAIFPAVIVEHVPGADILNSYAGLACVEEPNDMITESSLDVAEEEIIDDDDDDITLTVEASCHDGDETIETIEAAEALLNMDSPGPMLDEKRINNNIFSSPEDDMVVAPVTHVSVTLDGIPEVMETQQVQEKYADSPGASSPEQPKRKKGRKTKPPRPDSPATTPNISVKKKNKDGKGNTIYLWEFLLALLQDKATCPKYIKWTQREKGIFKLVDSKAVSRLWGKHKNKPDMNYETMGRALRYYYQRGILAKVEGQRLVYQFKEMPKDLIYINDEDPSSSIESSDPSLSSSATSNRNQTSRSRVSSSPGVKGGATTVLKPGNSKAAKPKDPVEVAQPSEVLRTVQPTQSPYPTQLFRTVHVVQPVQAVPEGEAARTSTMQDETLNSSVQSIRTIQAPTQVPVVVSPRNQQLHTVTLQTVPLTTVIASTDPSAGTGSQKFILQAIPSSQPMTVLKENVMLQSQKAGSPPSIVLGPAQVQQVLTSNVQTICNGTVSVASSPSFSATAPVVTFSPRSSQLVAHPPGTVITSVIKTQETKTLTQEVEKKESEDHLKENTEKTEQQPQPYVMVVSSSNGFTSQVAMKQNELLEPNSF
# HSF1, sequence (Q00613 whole entry): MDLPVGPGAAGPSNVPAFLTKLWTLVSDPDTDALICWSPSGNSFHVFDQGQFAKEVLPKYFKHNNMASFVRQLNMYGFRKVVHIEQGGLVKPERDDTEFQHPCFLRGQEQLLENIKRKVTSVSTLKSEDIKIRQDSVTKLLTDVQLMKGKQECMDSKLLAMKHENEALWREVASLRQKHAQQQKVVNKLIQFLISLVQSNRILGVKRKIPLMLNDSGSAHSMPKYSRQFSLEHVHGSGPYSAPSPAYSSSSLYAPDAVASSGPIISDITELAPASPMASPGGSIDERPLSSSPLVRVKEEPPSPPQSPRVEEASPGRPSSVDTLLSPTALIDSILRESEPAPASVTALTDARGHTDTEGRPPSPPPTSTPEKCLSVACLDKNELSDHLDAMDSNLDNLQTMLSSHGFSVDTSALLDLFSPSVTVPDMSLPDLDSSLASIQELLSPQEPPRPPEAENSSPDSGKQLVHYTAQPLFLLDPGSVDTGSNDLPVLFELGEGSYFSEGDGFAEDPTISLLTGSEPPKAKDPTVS
# ELF4, sequence (Q99607 whole entry): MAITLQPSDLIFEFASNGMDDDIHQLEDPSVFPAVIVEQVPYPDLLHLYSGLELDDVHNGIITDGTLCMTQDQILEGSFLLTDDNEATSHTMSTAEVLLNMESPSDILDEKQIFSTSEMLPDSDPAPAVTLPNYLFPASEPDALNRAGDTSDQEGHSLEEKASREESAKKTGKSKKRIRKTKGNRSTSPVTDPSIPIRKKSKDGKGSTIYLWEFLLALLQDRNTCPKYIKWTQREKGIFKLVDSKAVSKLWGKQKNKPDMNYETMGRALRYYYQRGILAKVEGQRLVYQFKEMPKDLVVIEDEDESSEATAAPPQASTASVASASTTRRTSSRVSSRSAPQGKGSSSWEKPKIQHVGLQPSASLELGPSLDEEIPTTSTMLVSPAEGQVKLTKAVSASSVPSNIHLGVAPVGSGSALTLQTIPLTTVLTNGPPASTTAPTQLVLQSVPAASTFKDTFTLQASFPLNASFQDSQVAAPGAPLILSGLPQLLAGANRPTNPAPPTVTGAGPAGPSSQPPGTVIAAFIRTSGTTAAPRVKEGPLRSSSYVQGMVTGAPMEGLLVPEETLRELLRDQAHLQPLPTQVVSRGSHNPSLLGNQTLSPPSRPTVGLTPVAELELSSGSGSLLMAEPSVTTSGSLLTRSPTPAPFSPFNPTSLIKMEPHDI
# ETV5, sequence (P41161 whole entry): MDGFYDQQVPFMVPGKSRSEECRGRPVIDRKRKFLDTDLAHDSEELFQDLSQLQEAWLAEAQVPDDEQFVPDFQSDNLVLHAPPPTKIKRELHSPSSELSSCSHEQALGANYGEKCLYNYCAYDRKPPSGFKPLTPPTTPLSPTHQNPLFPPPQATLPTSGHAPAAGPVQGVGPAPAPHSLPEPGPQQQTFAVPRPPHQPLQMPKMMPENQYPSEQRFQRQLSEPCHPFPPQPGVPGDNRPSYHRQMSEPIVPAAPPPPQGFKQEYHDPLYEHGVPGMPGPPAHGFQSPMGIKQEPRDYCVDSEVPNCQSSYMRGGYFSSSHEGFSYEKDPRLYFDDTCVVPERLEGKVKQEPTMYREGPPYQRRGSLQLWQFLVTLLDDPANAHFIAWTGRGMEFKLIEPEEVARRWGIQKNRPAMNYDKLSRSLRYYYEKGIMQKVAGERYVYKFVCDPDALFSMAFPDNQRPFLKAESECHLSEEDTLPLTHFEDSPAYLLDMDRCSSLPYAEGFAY
# ETV1, sequence (P50549 whole entry): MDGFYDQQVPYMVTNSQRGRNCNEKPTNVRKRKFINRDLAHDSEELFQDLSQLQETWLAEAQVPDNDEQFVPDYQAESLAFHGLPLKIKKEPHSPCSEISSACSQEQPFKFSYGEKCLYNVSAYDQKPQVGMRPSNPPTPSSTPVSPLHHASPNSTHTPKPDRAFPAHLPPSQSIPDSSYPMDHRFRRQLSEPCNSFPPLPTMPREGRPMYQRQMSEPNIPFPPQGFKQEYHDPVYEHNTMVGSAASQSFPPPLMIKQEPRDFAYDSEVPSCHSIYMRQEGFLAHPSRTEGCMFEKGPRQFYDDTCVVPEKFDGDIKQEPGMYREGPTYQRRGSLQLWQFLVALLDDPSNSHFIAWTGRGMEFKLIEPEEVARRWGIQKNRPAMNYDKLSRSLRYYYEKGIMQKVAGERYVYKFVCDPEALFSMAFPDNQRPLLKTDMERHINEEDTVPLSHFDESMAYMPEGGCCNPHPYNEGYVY
sequence,measurement,setting,value
TAGTCT,binding signal,FLI1,"1.09 fold enrichment (6-mer frequency, TF over GST control)"
same,binding signal,ELK1,"1.07 fold enrichment (6-mer frequency, TF over GST control)"
same,binding signal,GABPA,"1.21 fold enrichment (6-mer frequency, TF over GST control)"
same,binding signal,ERG,"1.08 fold enrichment (6-mer frequency, TF over GST control)"
same,binding signal,ELF1,"1.07 fold enrichment (6-mer frequency, TF over GST control)"
same,binding signal,EHF,"1.05 fold enrichment (6-mer frequency, TF over GST control)"
same,binding signal,SPI1,"1.07 fold enrichment (6-mer frequency, TF over GST control)"
same,binding signal,ETV5,"1.01 fold enrichment (6-mer frequency, TF over GST control)"
same,binding signal,HSF1,"1.4 fold enrichment (6-mer frequency, TF over GST control)"
same,binding signal,SPIC,"1.05 fold enrichment (6-mer frequency, TF over GST control)"
same,binding signal,ELF4,"1.03 fold enrichment (6-mer frequency, TF over GST control)"
same,binding signal,ELF3,"1.14 fold enrichment (6-mer frequency, TF over GST control)"
same,binding signal,CRX,"1.4 fold enrichment (6-mer frequency, TF over GST control)"
same,binding signal,ETV1,"1.01 fold enrichment (6-mer frequency, TF over GST control)"
